Reference: the supplement of paper PMC10338343
± gives the standard deviation.

These sequences were tested on MILI (PIWIL2) piRISC loaded with piRNA #1 (26 nt) (assay: pre-steady-state target cleavage rate (min^-1); guide: piRNA #1 5'p-UGAGGUAGUAGGUUGUAUAGUAUCCA; MIWI and MILI are mouse PIWI proteins and EfPiwi is from a freshwater sponge; tags in brackets are library labels; higher = faster piRNA-guided slicing of the target). Conditions: auxiliary factor: 500 nM mouse GTSF1.
Summary of the method: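 A transcribed, DNA-blocked target RNA library (0.1 nM) and 1 nM active affinity-purified piRISC bearing one synthetic guide were incubated in HEPES–potassium acetate buffer at 33 °C for 0–8 or 0–960 min, either with or without 500 nM GTSF1 partner protein. Uncleaved targets were sequenced, normalised to depth and to weakly complementary targets, and pooled over three trials, with k3 capped at 0.0001 min^-1. The pre-steady-state cleavage rate was derived with a burst-and-steady-state fit.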

Sequence | pre-steady-state target cleavage rate
GGAGACCUAUGAUAUGUUCCUACGUACCUCA | < 0.0001
GGAGACCUAUGUAUCAACCUACUACCUCA | 0.00951 ± 0.0023
GGAGACCUAUGAUAUGAACCUACUAUCUCA | < 0.0001
GGAGACCUAUCUAUACACCUACUACCUCA | 0.00467 ± 0.0029
GGAGACCUAUGAUUACAUCCUACUUCCUCA | 0.00764 ± 0.0027
GGAGACCUAUCUAUACAACGAACUACCUCA | 0.00423 ± 0.0023
GGAGACCUAACUAUUCAAGCUACUACCUCA | 0.217 ± 0.027
GGAGACCUAUGAUAUGUUGCUACUUCCACA | < 0.0001
GGAGACCUUACUAUACUACCUACUACCUGA | 0.105 ± 0.014
GGAGACCUAUCUAUACAACCUACCUACCUCA | 0.0519 ± 0.0097
GGAGACCUAUGUAUACCAACCUACUACCUCA | 0.00297 ± 0.003
GGAGACCUAUGAUAUGUACCUUCUACGUCA | < 0.0001
GGAGACCUAUCUAUACAACCAACUACCUCA | 0.00522 ± 0.0024
GGAGACGAUACUAUAUAACCUACUACCUCA | 0.205 ± 0.011
GGAGUGGAUACUUUACAACCUAGUACCUCA | 0.0239 ± 0.0053
GGAGACCUAUGAAUACAACCUACUACCCUCA | 0.00533 ± 0.0019
GGAGACCUAUGUAUACUUCCUACUACCUCA | 0.0232 ± 0.005
GGAGACCUAACUAUACAACCUACUACGUCA | 0.0415 ± 0.014
GGAGACCUAUGUAGACAACCUACUACCUCA | 0.0173 ± 0.0042
GGAGACCUAUCUAUACAACCUACUACCUGCA | 0.103 ± 0.014
GGAGACCUAACUAAACAACCUACAACCUCA | 0.131 ± 0.029
GGAGACCUAACUAUACAUGCUACUACCUCA | 0.0788 ± 0.013
GGAGACCUAUCUAUUACAACCUACUACCUCA | 0.0546 ± 0.0098
GGAGACCAUACUAUAGAUCCUACUACCUCA | 0.229 ± 0.026
